Source: publication PMC11006913

What follows are sequences tested against HOXC10 (Homo sapiens, UniProt Q9NYD6 254-340) (assay: PBM; 200 nM protein, PBS). Details: dsDNA, one strand shown.
Sequence of HOXC10 (Homo sapiens, UniProt Q9NYD6 254-340) (Q9NYD6 254-340): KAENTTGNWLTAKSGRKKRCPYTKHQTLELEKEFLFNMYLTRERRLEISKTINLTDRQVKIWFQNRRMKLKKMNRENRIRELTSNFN

Sequence	binding signal
CGAGGAGC	9.97 upbm affinity estimate (log intensity, higher = more binding, comparable within an allelic series)
ATAGATGA	10.8 upbm affinity estimate (log intensity, higher = more binding, comparable within an allelic series)
CGCTGGGC	10 upbm affinity estimate (log intensity, higher = more binding, comparable within an allelic series)
ACATAAGT	10.9 upbm affinity estimate (log intensity, higher = more binding, comparable within an allelic series)
GTCCCGCA	10.1 upbm affinity estimate (log intensity, higher = more binding, comparable within an allelic series)
GACTGGGC	9.98 upbm affinity estimate (log intensity, higher = more binding, comparable within an allelic series)
CCCGTAAA	11.3 upbm affinity estimate (log intensity, higher = more binding, comparable within an allelic series)
AACATTAT	11.6 upbm affinity estimate (log intensity, higher = more binding, comparable within an allelic series)
AACCTGCC	10.1 upbm affinity estimate (log intensity, higher = more binding, comparable within an allelic series)
AAAGCGGG	9.98 upbm affinity estimate (log intensity, higher = more binding, comparable within an allelic series)
ATACTAAT	11.3 upbm affinity estimate (log intensity, higher = more binding, comparable within an allelic series)
AATCATCA	10.9 upbm affinity estimate (log intensity, higher = more binding, comparable within an allelic series)
GGGCTACC	10 upbm affinity estimate (log intensity, higher = more binding, comparable within an allelic series)
GAAGCTCC	10.1 upbm affinity estimate (log intensity, higher = more binding, comparable within an allelic series)
CCCGAGAC	9.98 upbm affinity estimate (log intensity, higher = more binding, comparable within an allelic series)
ATAAAAAT	12.2 upbm affinity estimate (log intensity, higher = more binding, comparable within an allelic series)
AGGCTTCC	10.1 upbm affinity estimate (log intensity, higher = more binding, comparable within an allelic series)
AGATAATG	11.3 upbm affinity estimate (log intensity, higher = more binding, comparable within an allelic series)
CTCGGGAA	10.1 upbm affinity estimate (log intensity, higher = more binding, comparable within an allelic series)
ATGTGCTA	10.7 upbm affinity estimate (log intensity, higher = more binding, comparable within an allelic series)

Sequence	binding signal
GACGATTA	11.2 upbm affinity estimate (log intensity, higher = more binding, comparable within an allelic series)
CTCCTCTC	10 upbm affinity estimate (log intensity, higher = more binding, comparable within an allelic series)
ATAAAGAT	11.6 upbm affinity estimate (log intensity, higher = more binding, comparable within an allelic series)
ATCATACA	10.9 upbm affinity estimate (log intensity, higher = more binding, comparable within an allelic series)
AGGGCCAG	9.98 upbm affinity estimate (log intensity, higher = more binding, comparable within an allelic series)
AAATAAAA	11.9 upbm affinity estimate (log intensity, higher = more binding, comparable within an allelic series)
AATGCTAT	11 upbm affinity estimate (log intensity, higher = more binding, comparable within an allelic series)
GCGACGAC	10.1 upbm affinity estimate (log intensity, higher = more binding, comparable within an allelic series)
ATACTATA	11.1 upbm affinity estimate (log intensity, higher = more binding, comparable within an allelic series)
ATATCAGG	10.6 upbm affinity estimate (log intensity, higher = more binding, comparable within an allelic series)
AAAGATAT	10.9 upbm affinity estimate (log intensity, higher = more binding, comparable within an allelic series)
GCTCCCGA	9.93 upbm affinity estimate (log intensity, higher = more binding, comparable within an allelic series)
AGAAAAAG	10 upbm affinity estimate (log intensity, higher = more binding, comparable within an allelic series)
CGCCGGCC	9.95 upbm affinity estimate (log intensity, higher = more binding, comparable within an allelic series)
CATAAATA	12.1 upbm affinity estimate (log intensity, higher = more binding, comparable within an allelic series)
ATGTCATA	11.1 upbm affinity estimate (log intensity, higher = more binding, comparable within an allelic series)
AGGAGTGG	9.97 upbm affinity estimate (log intensity, higher = more binding, comparable within an allelic series)
TTGGCCAA	9.97 upbm affinity estimate (log intensity, higher = more binding, comparable within an allelic series)
CGCCAGCG	10 upbm affinity estimate (log intensity, higher = more binding, comparable within an allelic series)
CGGCCCCG	10.2 upbm affinity estimate (log intensity, higher = more binding, comparable within an allelic series)

These sequences were tested against HOXC10 (Homo sapiens, UniProt Q9NYD6 254-340, K271E) (assay: PBM; 200 nM protein, PBS). Details: dsDNA, one strand shown.
Sequence of HOXC10 (Homo sapiens, UniProt Q9NYD6 254-340, K271E) (Q9NYD6 254-340 K271E): as the sequence (Q9NYD6 254-340) above, with K18E counted along it

Sequence	binding signal
CGAGGAGC	9.97 upbm affinity estimate (log intensity, higher = more binding, comparable within an allelic series)
ATAGATGA	10.8 upbm affinity estimate (log intensity, higher = more binding, comparable within an allelic series)
CGCTGGGC	9.98 upbm affinity estimate (log intensity, higher = more binding, comparable within an allelic series)
ACATAAGT	10.8 upbm affinity estimate (log intensity, higher = more binding, comparable within an allelic series)
GTCCCGCA	10.1 upbm affinity estimate (log intensity, higher = more binding, comparable within an allelic series)
GACTGGGC	10 upbm affinity estimate (log intensity, higher = more binding, comparable within an allelic series)
AACATTAT	11.3 upbm affinity estimate (log intensity, higher = more binding, comparable within an allelic series)
AACCTGCC	10.1 upbm affinity estimate (log intensity, higher = more binding, comparable within an allelic series)
AAAGCGGG	10.1 upbm affinity estimate (log intensity, higher = more binding, comparable within an allelic series)
ATACTAAT	11.2 upbm affinity estimate (log intensity, higher = more binding, comparable within an allelic series)
AATCATCA	10.9 upbm affinity estimate (log intensity, higher = more binding, comparable within an allelic series)
GGGCTACC	10.1 upbm affinity estimate (log intensity, higher = more binding, comparable within an allelic series)
GAAGCTCC	10.1 upbm affinity estimate (log intensity, higher = more binding, comparable within an allelic series)
CCCGAGAC	9.98 upbm affinity estimate (log intensity, higher = more binding, comparable within an allelic series)
ATAAAAAT	11.7 upbm affinity estimate (log intensity, higher = more binding, comparable within an allelic series)
AGGCTTCC	10.1 upbm affinity estimate (log intensity, higher = more binding, comparable within an allelic series)
AGATAATG	11.2 upbm affinity estimate (log intensity, higher = more binding, comparable within an allelic series)
CTCGGGAA	10 upbm affinity estimate (log intensity, higher = more binding, comparable within an allelic series)
ATGTGCTA	10.7 upbm affinity estimate (log intensity, higher = more binding, comparable within an allelic series)

Sequence	binding signal
GACGATTA	11.1 upbm affinity estimate (log intensity, higher = more binding, comparable within an allelic series)
CTCCTCTC	10 upbm affinity estimate (log intensity, higher = more binding, comparable within an allelic series)
ATAAAGAT	11.1 upbm affinity estimate (log intensity, higher = more binding, comparable within an allelic series)
ATCATACA	10.8 upbm affinity estimate (log intensity, higher = more binding, comparable within an allelic series)
AGGGCCAG	10 upbm affinity estimate (log intensity, higher = more binding, comparable within an allelic series)
AAATAAAA	11.1 upbm affinity estimate (log intensity, higher = more binding, comparable within an allelic series)
AATGCTAT	10.9 upbm affinity estimate (log intensity, higher = more binding, comparable within an allelic series)
GCGACGAC	10 upbm affinity estimate (log intensity, higher = more binding, comparable within an allelic series)
ATACTATA	11 upbm affinity estimate (log intensity, higher = more binding, comparable within an allelic series)
ATATCAGG	10.7 upbm affinity estimate (log intensity, higher = more binding, comparable within an allelic series)
GCTCCCGA	10.1 upbm affinity estimate (log intensity, higher = more binding, comparable within an allelic series)
AGAAAAAG	10.1 upbm affinity estimate (log intensity, higher = more binding, comparable within an allelic series)
CGCCGGCC	9.99 upbm affinity estimate (log intensity, higher = more binding, comparable within an allelic series)
CATAAATA	11.5 upbm affinity estimate (log intensity, higher = more binding, comparable within an allelic series)
ATGTCATA	11.1 upbm affinity estimate (log intensity, higher = more binding, comparable within an allelic series)
AGGAGTGG	9.99 upbm affinity estimate (log intensity, higher = more binding, comparable within an allelic series)
TTGGCCAA	9.93 upbm affinity estimate (log intensity, higher = more binding, comparable within an allelic series)
CGCCAGCG	9.94 upbm affinity estimate (log intensity, higher = more binding, comparable within an allelic series)
CGGCCCCG	10.1 upbm affinity estimate (log intensity, higher = more binding, comparable within an allelic series)
